Growth data for 28 compounds are collected here from PubChem BioAssay (NCI).

The structures appear in SMILES notation. About 83,000 compounds went through this panel and 20% of them were active in at least one assay; those are over-represented in the sample as a whole.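 Plates (96-well) were seeded with cells, treated with compound at one concentration, and incubated for 48 hours before percent growth was determined.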 A number with no mark means an inactive call. Activity calls are given as the source filed them. Rule for the calls: active = growth percent below 10; inactive = the rest.

The test has as its system BT-549 breast. In words: NCI-60 one-dose screen, 48 h (100 = growth as untreated, 0 = no growth, -100 = all killed). The following applies: 10 µM unless noted.
As for `CCCCCCC1(C)NCCO1` (stereo not drawn), the growth is 103%. As to `O=C(CCCCCCN1CC(=O)N2[C@H](c3cc(Br)cs3)c3[nH]c4ccccc4c3C[C@H]2C1=O)NO`, the growth was 68.1%.

Regarding `C=CCn1c(SCC(=O)Nc2ccc(C(=O)/C=C/c3cc4cc(OC)ccc4nc3Cl)cc2)nnc1-c1ccc(Br)cc1`, the growth was 79.3%. In the case of `O=C(COc1ccc(-c2nc3ccccc3[nH]2)cc1)N=Nc1c(O)[nH]c2ccc(Cl)cc12`, the growth was 110%. In the case of `Cc1cc(=O)[nH]c2c(C#N)cnn12`, the growth is 107%. `O=C1Nc2ccc(I)cc2C1=O`: the growth was 80.1%. For `Fc1ccc(Nc2nc3nonc3nc2Nc2ccc(I)cc2)cc1`, the growth is -6.04% (active). In the case of `CN1CCN(Cc2ccc3c(NNC(=O)c4ccccc4)nc4cc(F)ccc4n23)CC1`, the growth is 49%. As for `O=C(Nn1c2c(sc1=NCc1ccccc1)C(=O)c1ccccc1C2=O)c1cc2ccc1CCc1ccc(cc1)CC2`, the growth was 77.3%. For the compound `Cc1cc2c(O)c(-c3cccc(Cl)c3)c3sc(=O)oc3c2cc1C`, the growth was 58.8%. On to `CC12CCC3c4ccccc4CCC3(CO1)C2` (stereo not drawn), for which the growth was 121%. Consider `O=C(Cn1cc(CN2CCCCCC2)nn1)Nc1ccc2c(ccn2Cc2ccccc2)c1`, for which the growth was 86.9%. For the compound `COc1cc(OC)cc(C2=C3CC[C@@H]4[C@H](CC[C@]5(C)C(=O)CC[C@@H]45)C3=CC3C(O)c4cccnc4N4C(=O)COC234)c1` (stereo partly drawn), the growth was 94.7%. Next, `O=C(Cn1c(-c2ccc([N+](=O)[O-])cc2)nc2ccccc21)NNC(=O)c1cccnc1`: 97%; `CCNc1nc(-c2ccc(Cl)c(OC)c2)c(-c2ccnc(NCCCNS(=O)(=O)c3ccc(Cl)cc3)n2)s1`: 52%; `COc1ccc2c(O)c(/C=C3\N=Nc4ccccc43)oc2c1C[C@@H]1CCNC[C@H]1F`: 73.8%. Next, `CC(C)(C)[Si](C)(C)O[C@H]1C(=O)C=CN2CC=C[C@@H]12`: 137% [100 µM]; `CN1CCN(Cc2ccc(NC(=O)c3cncc(C#Cc4cnc(N)c5ccccc45)c3)cc2C(F)(F)F)CC1`: 25.9%; `CC(C)N1CN2C(=S)NC3C2N(C1)C(=S)N3C` (stereo not drawn): 124%. As for `COc1ccc(C(=O)Nc2cccc(C3CC(=O)c4c(cc(OC)c(OC)c4OC)O3)c2)cc1` (stereo not drawn), the growth is 34.7%. On to `O=c1oc2ccc([N+](=O)[O-])cc2cc1Br`, for which the growth is 112%. For `CCOC(=O)c1cc2c(=O)oc3ccccc3c2oc1=O`, the growth was 99.4%. Consider `Clc1ccc(Sc2cnc(-c3ccccc3)o2)cc1`, for which the growth was 96.6%. The value for `CN(C)c1ccc(/C=C/C(=O)c2ccc(-n3cc(CN4CCN(c5cc6c(cc5F)c(=O)c(C(=O)O)cn6C5CC5)CC4)nn3)cc2)cc1` was 32%; that for `Oc1ccc(CCn2c(O)c(/C=C3\CN=c4ccccc4=N3)sc2=S)cc1` was 43.8%; that for `COC1C[C@H](O[C@@H]2C[C@H](O[C@@H]3C[C@H](O[C@@H]4C(=O)c5c(cc6cc(O[C@H]7C[C@@H](O[C@H]8C[C@@H](O)[C@H](O)C(C)O8)[C@H](O)C(C)O7)c(C)c(O)c6c5O)C[C@H]4C(OC)C(=O)[C@@H](O)[C@@H](C)O)OC(C)[C@H]3O)OC(C)[C@@H]2O)OC(C)[C@@H]1O` (stereo partly drawn) was -20.4% (active).

For the compound `C[C@H](NC(=O)[C@@H](C)N)[C@H](Oc1ccc2c(cnn2-c2ccc(F)cc2)c1)c1ccc2c(c1)OCCO2`, the growth was 32.9%. Next, `CCc1ccc(Oc2cn[nH]c2-c2ccc(OCCc3ccc(F)cc3)cc2O)cc1`: 107%.
